Screening results: PubChem, several laboratories
NTR1 ag – activates human neurotensin receptor 1; NTR1-U2OS beta-arrestin-GFP spot imaging, agonist mode; activation, % at 20 µM; hit rate 0.17% among 330,000;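 active = activation at or above 40% of the spot to cytoplasm intensity ratio, with at least 20 cells analyzed; inconclusive = wells under 20 cells, flagged as cytotoxic or low count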;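 note: 0% = DMSO without peptide and 100% = 100 nM NTR1 peptide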
Target sequence (P30989 whole entry, looked up): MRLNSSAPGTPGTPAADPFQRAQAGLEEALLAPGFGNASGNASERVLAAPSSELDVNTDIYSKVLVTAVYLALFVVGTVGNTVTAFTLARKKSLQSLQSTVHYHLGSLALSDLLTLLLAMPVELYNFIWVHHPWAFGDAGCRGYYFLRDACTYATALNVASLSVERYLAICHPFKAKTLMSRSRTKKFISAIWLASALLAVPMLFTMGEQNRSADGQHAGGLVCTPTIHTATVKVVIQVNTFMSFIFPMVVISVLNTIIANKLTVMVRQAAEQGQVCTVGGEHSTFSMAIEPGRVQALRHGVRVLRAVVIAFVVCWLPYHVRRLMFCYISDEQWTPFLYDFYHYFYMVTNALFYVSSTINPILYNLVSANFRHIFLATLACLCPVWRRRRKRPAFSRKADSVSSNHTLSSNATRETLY
Jurkat NFkB inh – inhibitors of the PMA/ionomycin-induced NF-kB reporter in Jurkat cells; PMA/ionomycin-induced NF-kB luciferase reporter, luminescence; inhibition, % at 4 µM; hit rate 0.53% among 330,000; AID 435003; in the data active = inhibition above about 50%
697 NFkB inh – inhibitors of the PMA/ionomycin-induced NF-kB reporter in 697 B cells; AID 435022; 697 B-cell NF-kB luciferase reporter, 16 h; inhibition, % at 4 µM; hit rate 0.33% among 330,000; in the data active = inhibition above about 35%
Bfl-1 A1 inh – inhibitors of the anti-apoptotic protein A1, read as caspase activation. MEF A1-2A-BIM cells, Caspase-Glo 3/7 luminescence, 3 h; percent of clofoctol response, vehicle zero. caspase activation, % (test concentration not listed). hit rate 0.066% among 330,000;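 active = over half of replicate activation scores above 10%, or exactly half above 10 with the replicate mean above 10; inconclusive = replicate mean below 10 yet half the replicates above 10; inactive = over half of replicates below 10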
Beta cell apopt – beta cell apoptosis inhibition; AID 435005; protection from apoptosis, % (test concentration not listed); hit rate 0.8% among 300,000; INS-1E cytokine-induced death, ATP luminescence, 48 h; percent of positive-control rescue, neutral wells zero;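 active = Every replicate reaches about 75%, or at least half do and their mean reaches it too, limit read from the data; inconclusive = At least half of replicates reach the limit but their mean does not; inactive = Under half of replicates reach the limit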;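 note: 0% = cytokine-treated negative control wells and 100% = positive control rescue; higher means more ATP so stronger rescue from cytokine killing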
Mdm2 MdmX PPI – human Mdm2/MdmX binding inhibition; O15151+Q00987; SaOS-2 split-luciferase Mdm2/MdmX complementation, luminescence; inhibition, % at 8 µM; hit rate 3% among 330,000; AID 485346;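 active = inhibition of at least 50% at 8 µM in the primary screen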
Mdm2-MdmX conf – human Mdm2/MdmX binding inhibition, confirmed. luminescent assay. hit rate 55% among 10,000. inhibition, % at 8 µM. shares compounds with Mdm2 MdmX PPI; in the data active = inhibition above about 40%
Full FLuc ctr – inhibits full-length luciferase, flagging false Mdm2/MdmX hits; shares compounds with Mdm2 MdmX PPI; inhibition, % at 8 µM; SaOS-2 full-length luciferase counterscreen, luminescence; hit rate 77% among 6,200;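 active = mean inhibition at 8 µM reaching about 37%, which flags the compound as non-specific, limit read from the data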;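 note: p53-null SaOS-2 cells with luciferase driven by a doxycycline-inducible promoter; compound on cells about two nights before reading with doxycycline added after day one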
Starred values were filed as active, the others as inactive; ? = inconclusive; . = no result given. Shown are actives, neighbours in structure and some others; about 3.8% of the full set was active somewhere.

SMILES	NTR1 ag	Jurkat NFkB inh	697 NFkB inh	Bfl-1 A1 inh	Beta cell apopt	Mdm2 MdmX PPI	Mdm2-MdmX conf	Full FLuc ctr
O=C(CCS(=O)(=O)Cc1ccccc1)Nc1nc2c(s1)CCCC2	-0.8	7.7	-12.6	0.3	-11.3	56.0*	63.0*	61.0*
CCNC(=S)N1CCN(c2nc(CC)nc3sc4c(c23)CCCC4)CC1	5.3	3.1	-15.1	-0.5	35.9	2.6	.	.
CCn1c(SCC(=O)Nc2ccc(NC(C)=O)cc2)nc2c([nH]c3ccccc32)c1=O	0.0	-11.6	14.5	-0.6	3.3	52.5*	43.7*	44.1*
COc1ccc(OC)c(-c2nnc3n2N=C(c2ccc(OC(F)F)c(OCC4CC4)c2)CS3)c1	8.8	47.2	-35.9	-2.0	-9.5	56.8*	55.2*	46.0*
N#C/C(=C\c1cccc([N+](=O)[O-])c1)c1nnc2n1CCCCC2	0.8	-2.4	13.1	0.6	6.9	23.4	.	.
COc1c([N+](=O)[O-])cc(C(=O)NNC(=O)c2ccc(C)cc2)cc1[N+](=O)[O-]	1.8	5.2	16.6	0.2	-1.3	1.0	.	.
CCOC(=O)C(C)Oc1cccc2c(=O)n(CC(=O)NCCc3ccccc3)ccc12 (centres undefined)	-1.8	-3.7	23.2	0.2	-0.7	0.9	.	.
CCOC(=O)c1sc(NC(=O)CSc2nnnn2-c2ccc(C)cc2)c(C(=O)OCC)c1C	1.4	-10.2	9.1	-0.6	6.2	10.1	.	.
N=c1n(Cc2ccccc2)c2ccccc2n1CC(O)COc1ccc(Cl)cc1Cl (centres undefined)	13.6	40.2	-12.6	.	.	100.3*	100.2*	61.5*
CN(CCO)S(=O)(=O)c1ccc2c(c1)C(=NN)c1cc(S(=O)(=O)N(C)CCO)ccc1-2	-0.1	-13.3	16.1	1.2	-2.5	34.3	.	.
COc1cccc(-n2c(SCC(=O)N3CCCCC3)nc3c([nH]c4ccccc43)c2=O)c1	11.2	-4.2	7.9	0.8	.	78.6*	31.4	.
COC(=O)C(Cc1c[nH]c2ccccc12)NC(=O)c1cccs1 (centres undefined)	0.0	-33.6	-25.3	-1.6	-1.5	-0.7	.	.
CC(C)Cn1c(N)c(C(=O)NCC2CCCO2)c2nc3ccccc3nc21 (centres undefined)	12.7	7.4	13.3	0.5	-19.8	52.2*	21.4	.
CCCCCc1cc(=O)oc2c(C(CCN3CCCC(C)C3)c3cc(OC)c(OC)c(OC)c3)c(OC)cc(OC)c12 (centres undefined)	19.9	24.2	6.5	-0.5	109.6*	100.2*	52.2*	43.4*
COc1cc(SC)ccc1C(=O)Nc1ccc(S(=O)(=O)N2CCCC2)cc1	2.0	-9.9	2.3	0.2	11.0	7.7	.	.
O=[N+]([O-])c1cnc(Sc2ccncn2)s1	8.9	28.1	8.9	-3.4	108.8*	97.3*	99.7*	52.1*
COc1ccc(N2C(=O)c3ccccc3NC2c2ccc(NC(C)=O)cc2)c(OC)c1 (centres undefined)	-0.3	-5.4	3.2	0.2	0.3	5.5	.	.
CCCn1c(=O)c(C(=O)NCC2CCCO2)c(O)c2ccccc21 (centres undefined)	1.0	-3.2	-6.6	0.4	2.0	67.5*	11.3	.
Cc1ccccc1OCCNc1cc(N2CC(C)NC(C)C2)ccc1[N+](=O)[O-] (centres undefined)	1.4	9.2	13.2	.	-3.6	80.5*	30.1	.
COc1cc(C(=O)Nc2ccc(C)cc2)c2ccccc2n1	4.1	41.6	-6.8	0.0	18.0	63.6*	48.5*	83.9*
O=[N+]([O-])c1ccc(Cl)c(/C=N/n2c(COc3ccccc3)n[nH]c2=S)c1	9.0	10.3	-29.4	0.3	4.8	26.1	.	.
O=C(NCc1cnn(-c2ccccc2)c1)C1CCC(=O)N(C2CC2)C1 (centres undefined)	1.7	12.4	5.8	0.2	-1.1	32.2	.	.
CC(C)[n+]1ccn(C2=C([O-])c3ccccc3C(=O)/C2=N\S(=O)(=O)c2ccccc2)c1	1.1	-9.8	11.4	0.5	54.1	31.7	.	.
CC1CCN(CC(=O)n2c3c(c4ccccc42)CCCC3)CC1	6.0	-6.3	17.3	-0.5	.	10.0	.	.
c1ccc(-c2nc3ccccn3c2NCc2ccc3c(c2)OCO3)cc1	-1.5	-11.4	-21.8	-1.3	0.8	6.1	.	.
SMILES	NTR1 ag	Jurkat NFkB inh	697 NFkB inh	Bfl-1 A1 inh	Beta cell apopt	Mdm2 MdmX PPI	Mdm2-MdmX conf	Full FLuc ctr
CCCn1c(SCC(=O)N2CCc3ccccc32)n[nH]c1=O	1.1	8.5	-8.8	0.1	-8.3	-18.7	.	.
Cc1c(Nc2cc(Cl)c3nonc3c2[N+](=O)[O-])c(=O)n(-c2ccccc2)n1C	1.1	18.1	9.6	.	.	99.3*	98.2*	57.1*
CCOC(=O)Cn1c(=NC(=O)c2sc3ccccc3c2Cl)sc2cc(S(N)(=O)=O)ccc21	.	.	.	-0.1	2.6	.	.	.
COc1ccc(C(=O)/C=C/c2ccccc2F)c(OC(=O)c2ccc([N+](=O)[O-])cc2)c1	0.7	-6.7	-8.4	-1.4	6.0	-2.9	.	.
Cc1cc(NCCCN2CCOCC2)n2ncc(-c3ccc(Cl)cc3)c2n1	-1.7	-103.8	-87.0	0.3	-4.4	65.1*	62.3*	69.2*
O=C(C[C@H]1C[C@H](C(=O)N2CCCCC2)[C@@]2(CCc3ccccc3)c3[nH]c4ccc(Cl)cc4c3CCN2C1=O)NCCCn1ccnc1	23.6	.	10.5	.	.	48.6	.	.
Cc1conc1NC(c1cccs1)c1ccc2cccnc2c1O (centres undefined)	4.9	18.2	-9.8	0.3	106.5*	62.6*	49.9*	31.8
O=C(Nc1ccc(OC(F)(F)F)cc1)Nc1cccc([N+](=O)[O-])c1	18.8	35.1	-93.9	-0.7	101.9*	94.7*	90.5*	35.8
COc1ccc(C(=O)NC(=S)NNC(=O)c2cnccn2)cc1	2.0	16.7	7.7	0.4	76.8*	64.2*	56.8*	40.6*
Clc1cccc2c1Sc1ccccc1CC2N1CCNCC1 (centres undefined)	0.1	6.9	-16.8	0.2	5.4	66.0*	73.1*	47.0*
Cc1cccc(COCC(Cc2ccccc2)N2CCN(C(=O)c3cc(Cl)cc(Cl)c3)CCC2=O)c1 (centres undefined)	7.3	-1.9	-18.1	-0.8	1.2	50.4*	27.2	.
COCCn1c(SCC(=O)c2c(N)n(C3CC3)c(=O)[nH]c2=O)nnc1-c1ccc(Cl)cc1	1.2	7.3	16.7	1.0	-2.1	-6.3	.	.
CCOC(=O)c1[nH]c(C)c(C(=O)NCc2ccc(Cl)cc2)c1C	0.0	16.7	17.1	0.1	-12.2	15.6	.	.
CCC(=O)C1CCCN(C(=O)CCc2nnc(-c3ccc(C(C)=O)s3)o2)C1 (centres undefined)	-1.0	-53.2	-94.8	-0.7	0.1	-65.2	.	.
Cc1cccc(Nc2nc(N3CCCCC3)nc(N3CCCCC3)n2)c1	4.2	-3.1	8.0	0.2	15.9	5.0	.	.
